In the library only some 3.9% were active in any assay of this set; here they are far more common.
MazF activator: MazEF (E. coli) toxin RNase activation; P0AE70; FAM/BHQ RNA-DNA oligo cleavage fluorescence, 5 h; activation, % at 20 µM; hit rate 0.32% among 350,000; in the data active = activation above about 50%
Target sequence (P0AE70 whole entry, looked up): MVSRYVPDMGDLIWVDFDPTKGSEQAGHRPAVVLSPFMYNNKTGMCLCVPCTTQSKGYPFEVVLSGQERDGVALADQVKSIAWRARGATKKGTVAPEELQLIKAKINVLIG
BoNT-F LC inh: blocks Botulinum neurotoxin F light chain protease; Multiplex microsphere protease cleavage assay, flow cytometry; inhibition, % at 10 µM; hit rate 0.22% among 360,000; in the data active = inhibition above about 35%, passing the limit was not always enough; inconclusive = no clear call, values can overlap the other calls; also: plate controls were buffer without enzyme for full effect and enzyme alone for no effect
Anthrax LF prot: inhibitors of Bacillus anthracis lethal factor protease; hit rate 0.12% among 360,000; inhibition, % at 10 µM; P15917; multiplex microsphere protease cleavage assay, LF; AID 588501; also: plate controls were buffer without enzyme for full effect and enzyme alone for no effect
BoNT-A LC inh2: BoNT A light chain protease inhibition | multiplex microsphere protease substrate cleavage, flow cytometry | inhibition, % at 10 µM | hit rate 0.17% among 360,000; also: plate controls were buffer without enzyme for full effect and enzyme alone for no effect
BH1578 lux ind: induces V. cholerae light production without autoinducers; hit rate 0.16% among 350,000; V. cholerae BH1578 lux reporter, luminescence, 6 h; activation, % at 18.7 µM; in the data active = activation mostly above about 9.7%, no sharp cut-off; inconclusive = no clear call, values can overlap the other calls; inactive = mostly below about 3.7%
Bead autofluor: counter-screen for toxin protease inhibitors: compound fluorescence; compound autofluorescence counterscreen, microsphere flow cytometry; active compounds read high; fluorescence intensity (test concentration not listed); hit rate 3.1% among 360,000; AID 624483; in the data active = fluorescence intensity above about 16000; inconclusive = no clear call, values can overlap the other calls
Starred values were filed as active, the others as inactive; i = inactive; ? = inconclusive; · = not tested or not shown; ! = repeats disagree. Rule as the data show it, unless noted: active = inhibition above about 30%; inconclusive = no clear call, values can overlap the other calls; inactive = below that.

SMILES | MazF activator | BoNT-F LC inh | Anthrax LF prot | BoNT-A LC inh2 | BH1578 lux ind | Bead autofluor
COc1ccc(Cl)cc1N/C(N)=N/c1nc(C)cc(=O)[nH]1 | 2 | -15 | -4 | -1 | i | 5041
Cc1ccccc1-c1nc(S(=O)(=O)c2ccc(Br)cc2)c(NCc2cccnc2)o1 | -11 | 0 | -3 | 1 | 0 | 20211*
CCS(=O)(=O)N1CCCC(c2nc(-c3cccc(OC)c3)no2)C1 (centres undefined) | -2 | 0 | -2 | -1 | 0 | 23563*
Cn1c(Cc2cccs2)nnc1SCC(=O)N1CCCc2ccccc21 | -1 | -15 | 0 | 1 | · | 4080
CCCOc1ccccc1OCC(=O)N1CCN(S(=O)(=O)c2ccc(Cl)cc2)CC1 | 0 | 4 | -4 | 1 | -2 | 8630
COc1cccc(NC(=O)NC2CCN(Cc3nnnn3Cc3ccc(F)cc3)CC2)c1 | 5 | -6 | 5 | -2 | 0 | 10898
O=C(Nc1ccc(F)cc1)N1CCOCC1 | -4 | 4 | 0 | ? | 4 | 19165*
CCOC(=O)c1cccc(S(=O)(=O)N(CCO)Cc2cc3cc(OC)ccc3[nH]c2=O)c1 | 3 | -3 | -2 | 0 | -1 | 9606
CC(C)N1CC(C(=O)Nc2ccc(F)c(Cl)c2)CC1=O (centres undefined) | 13 | ? | 0 | -5 | i | 5039
Cn1c(Cc2ccccc2)nnc1SCC(=O)c1ccc(Br)s1 | 1 | -4 | -3 | -2 | i | 23767*
COc1ccc(C(C)=O)cc1CN1C(=O)C(C)N(c2ccc(C)cc2)C1=O (centres undefined) | -6 | 5 | -7 | ? | i | 18676*
NC(=O)C1CCN(c2nc(C3CC3)nc3c2nnn3Cc2ccccc2Cl)CC1 | -1 | -5 | -3 | ? | i | 25043*
CCc1cc(C(=O)NNC(=S)Nc2ccccc2C)cs1 | -6 | 8 | -6 | -1 | 0 | 9786
COc1ccc(OC)c(CN2CCN(C(=O)CNC(=O)c3ccc(C(C)(C)C)cc3)CC2)c1 | 4 | -5 | 0 | 0 | -1 | 4043
C[C@@H](c1ccccc1)N1C[C@@H](COCc2ccccc2)Oc2cc(N3CC[C@H](O)C3)ccc2S1(=O)=O | · | 2 | 0 | 1 | · | 5570
Cn1c(SCC(=O)Nc2ccccc2C(F)(F)F)nc2c(c1=O)SCC2 | 2 | 0 | 0 | -3 | 0 | 6770
CCOc1ccccc1NC(=O)CCNC(=O)N1CC(=O)Nc2ccccc21 | 11 | 2 | -8 | 0 | i | 3549
COc1ccc(Cn2nnnc2C(c2cc3cccc(C)c3[nH]c2=O)N2CCOCC2)cc1 (centres undefined) | 4 | 8 | -3 | -1 | 0 | 10896
COc1ccc(-c2cnc3c(NC(C)=O)cc(-c4ccc(C(=O)N5CCOCC5)cc4)cn23)cc1OC | · | -9 | -9 | 0 | -1 | 4212
Cc1cccc2cc(C(c3nnnn3Cc3ccccc3)N3CCCc4ccccc43)c(=O)[nH]c12 (centres undefined) | 2 | 2 | 5 | ? | 1 | 23808*
CCOC(=O)c1[nH]c2ccc(Cl)cc2c1NC(=O)c1nonc1C | -7 | -2 | -1 | -2 | i | 23712*
CCN1CC2CCCC3(C1)C(=O)NC1(CCCCC1)N=C23 (centres undefined) | -1 | -1 | 0 | -2 | i | 21486*
O=C(O)C(SC(C(=O)O)c1ccccc1)c1ccccc1 (centres undefined) | 5 | -4 | 0 | 0 | i | 2811
COc1ccc(-c2noc(CSc3nnc(Cc4ccccc4)n3-c3ccc(Cl)cc3)n2)cc1 | -7 | -7 | -3 | -3 | i | 24663*
CSc1nc2c(=S)[nH]c(=S)[nH]c2s1 | · | 0 | 1 | 1 | · | 4201
SMILES | MazF activator | BoNT-F LC inh | Anthrax LF prot | BoNT-A LC inh2 | BH1578 lux ind | Bead autofluor
O=C(NC(C(=O)O)c1ccccc1)c1ccccc1 (centres undefined) | 10 | -5 | -11 | 0 | -1 | 4003
CC1=C(C(=O)Nc2ccc(Cl)cc2)C(c2cccs2)n2nnnc2N1 (centres undefined) | 5 | -3 | -2 | ? | -2 | 23559*
COc1ccc(-c2cc3nc(C)cc(N4CCN(C(=O)c5ccco5)CC4)n3n2)cc1 | 9 | 1 | -6 | 0 | i | 3760
CCCC/C(O)=C1\C(=O)CC(C)(C)CC1=Nc1ccccc1OC | -4 | -1 | -1 | 0 | 0 | 20312*
CC(C)CC(=O)N1CCC(O)(CS(=O)(=O)Cc2ccccc2Cl)CC1 | 0 | -7 | -2 | ? | i | 21027*
COC(=O)c1cc(OC)c(OC)cc1NC(=S)N1CCN(C)CC1 | -1 | -4 | 1 | -1 | 2 | 10029
CC(C)Oc1ccc(CSc2nnc3n(C)c(=O)c4c5c(sc4n23)CCCC5)cc1 | 0 | 0 | -1 | ? | i | 24669*
COc1ccc(OC)c(C2C(C#N)=C(N)Oc3c2c(C)nn3-c2cccc(Cl)c2)c1 (centres undefined) | -6 | 4 | 0 | ? | i | 20225*
CCOC(=O)c1ccc2nc(C)c(C)nc2c1 | 5 | -13 | 0 | 0 | i | 4388
CC(C)(C)CC(C)(C)NC(=S)Nc1ccc2nc(-c3ccccn3)c(-c3ccccn3)nc2c1 | -24 | 18 | 18 | 42* | 0 | 6947
COc1ccc(OC)c(/C=C/c2nc3ccccc3[nH]c2=O)c1 | 240* | ? | ? | ? | 1 | 5926
CN1CCN(S(=O)(=O)c2cccc(S(=O)(=O)c3cccc(S(=O)(=O)N4CCN(C)CC4)c3)c2)CC1 | 6 | 0 | 0 | -1 | i | 21260*
Cc1ccc(-c2cc3nc(C)cc(NCc4ccco4)n3n2)cc1 | -6 | 7 | -4 | 2 | i | 16495*
CN(C)c1nc2n(c(=O)n1)CCS2 | 3 | -6 | -3 | 0 | -5 | 3435
CCCOc1ccc(-c2nnn(CC(=O)N3CCCCC3)n2)cc1 | -2 | -8 | 2 | 0 | i | 4558
Cc1oc2c(C)c(O)ccc2c(=O)c1-c1ccc2ccccc2n1 | 16 | 2 | 1 | 2 | 0 | 19935*
Cc1c(C(=O)NC(C)c2ccncc2)oc2ccccc12 (centres undefined) | 17 | -1 | -3 | ? | i | 21661*
O=C(NC1CCCC1)C(c1ccccn1)N(C(=O)c1csnn1)C1CCCCC1 (centres undefined) | 4 | -9 | -3 | 0 | 0 | 3284
CC(Sc1nc2ncc(Cl)cc2[nH]1)C(=O)Nc1ccccc1[N+](=O)[O-] (centres undefined) | -4 | -7 | 6 | 0 | 0 | 2944
CC(C)CN1C(=O)C(NC(=O)C2CC2)(C(F)(F)F)C2=C1CC(C)(C)CC2=O (centres undefined) | 8 | 12 | 10 | 2 | -1 | 10662
Cc1ccc(NC(=O)COc2ccc(Br)cn2)cc1 | -2 | -5 | -10 | -1 | -1 | 5182
COc1ccc(/C=C/C(=O)N(C(C)C)C(C)C)cc1Br | 4 | -8 | -6 | 0 | -12 | 11098
Cc1nnc(NC(=O)C2CCCN(c3ncccn3)C2)s1 (centres undefined) | 0 | -2 | -6 | -2 | 0 | 22811*
O=C(NC1CCCCC1)C(c1ccco1)N(C(=O)c1csnn1)C1CCCC1 (centres undefined) | 0 | 4 | 3 | 1 | i | 22986*
Cn1c(C(=O)NCc2ccc3c(c2)OCO3)cc2sccc21 | 4 | -5 | -1 | -3 | 1 | 17632*
CC(C)(C)c1ccc(CC(=O)N2CCC2(C)C(=O)NS(=O)(=O)c2ccc3c(c2)CCO3)cc1 (centres undefined) | · | -5 | -2 | -1 | 0 | 3994
CCOC(=O)C1CN(S(=O)(=O)c2ccccc2)C1 | -1 | -12 | 0 | 0 | · | 9249
COc1nc(N)c(S(=O)(=O)c2ccc(C)cc2)cc1C#N | -20 | 0 | -1 | 1 | i | 19122*

Compound activity (PubChem BioAssay)
